Sm TGR block – inhibitors of Schistosoma mansoni thioredoxin glutathione reductase; Q962Y6; AID 485364; 360,000 compounds, 3% hits; Potency, µM (doses to about 114 µM), most hits filed as inhibitors; purified TGR, DTNB reduction, TNB absorbance 405 nm; also: nearly all actives have a fitted effect of over 60% in size
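First, TGR (20 nM dispensed) and NADPH were mixed with compound. Second, a 15 min room-temperature incubation followed. Third, further NADPH and then DTNB were added to start the reaction. Finally, TNB absorbance was monitored kinetically.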
Pf growth 48h – P. falciparum growth inhibition at 48 hours (one generation) | P. falciparum luciferase growth in erythrocytes, 48 h | Potency, µM (top dose mostly 28.7 µM), actives largely listed as inhibitors | 310,000 compounds, 5.9% hits
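In quantitative HTS format, infected erythrocytes bearing luciferase-reporter parasites were treated for a single generation at 37 C. Luminescence after adding detection reagent served as the growth measure.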
Pf growth 96h – P. falciparum growth inhibition at 96 hours; P. falciparum luciferase reporter growth, 96 h; Potency, µM (series often up to 28.7 µM), hits mostly inhibitors; 320,000 compounds, 6.9% hits; AID 504834
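96 h incubation, 37 C, 5% CO2, of luciferase-reporter P. falciparum-infected RBCs (2% hematocrit, 0.05% parasitemia final) with test compounds; endpoint luminescence.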
HCMV inh – inhibitors of human cytomegalovirus; AID 1259415; activity change, negative = inhibition, % at 57.5 µM; HFF cells, HCMV-luciferase reporter, 72 h; active compounds read low; 410,000 compounds, 4.5% hits; in the data active = activity change below about -60%; inconclusive = no clear call, values can overlap the other calls; inactive = above about -39%
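Cell-based, HFFs, 1000 cells/well, 16 h 37C; cpds in DMSO + HCMV-luc, MOI 1 PFU/cell; 72 h 37C; OneGlo luminescence after 5 min RT; norm. to buffer vs Salinomycin 10uM.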
FBPA Giardia inh – Giardia lamblia aldolase inhibition | 290,000 compounds, 0.71% hits | Potency, µM (highest dose often 59.6 µM), hits mostly inhibitors | purified Giardia FBPA | A8B2U2 | AID 2451; also: nearly all actives have a fitted effect of over 55% in size
Target sequence (A8B2U2 whole entry, looked up): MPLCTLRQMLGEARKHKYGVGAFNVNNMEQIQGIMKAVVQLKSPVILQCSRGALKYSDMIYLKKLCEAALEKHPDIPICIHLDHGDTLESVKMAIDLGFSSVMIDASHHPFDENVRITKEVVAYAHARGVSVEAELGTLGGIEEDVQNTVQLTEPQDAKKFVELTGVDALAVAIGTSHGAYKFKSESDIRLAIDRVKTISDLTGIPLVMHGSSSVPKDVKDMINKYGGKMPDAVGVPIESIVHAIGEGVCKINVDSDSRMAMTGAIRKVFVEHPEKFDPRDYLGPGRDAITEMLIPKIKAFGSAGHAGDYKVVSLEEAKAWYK
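40 nM FBPA preincubated 10 min at RT with compound (up to 57.5 uM final), then substrate plus GAPDH/TPI/NAD/arsenate coupling and diaphorase/resazurin added. Fluorescence read after 20 min at RT, 525/598 nm.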
Of the large screens only hits and unclear results are named; the others gave an inactive call. Most compounds without a hit are left out; they make up all but 14% or so of the library. Unless noted, calls follow the shape of the dose curve; as a rule, active = well fitted curve in the direction sought with a large enough effect; inconclusive = small, poorly fitted or top-dose-only effect, or another doubt; inactive = no such curve, though single readings can be large; an effect the other way counts as inactive or inconclusive.

O=C(CCNc1ccc(F)cc1)c1cc2ccccc2o1	Sm TGR block 0.32µM
CCOc1cc2c(cc1OCC)C(c1ccc(F)cc1)NCC2 (centres undefined)	none (no result: Sm TGR block, Pf growth 48h, Pf growth 96h, FBPA Giardia inh)
CCOC(=O)c1c(CSc2cccs2)n(C)c2cc(Br)c(O)c(CN(C)C)c12	Pf growth 48h 13.1µM (no result: Sm TGR block)
COc1ccc(C2Nc3ccccc3C(=O)N2Cc2ccco2)cc1CN1C(=O)c2ccccc2C1=O (centres undefined)	Sm TGR block inconclusive, Pf growth 48h 13.1µM, Pf growth 96h inconclusive
CCCN1CCN(c2nnc(-n3cccc3C(=O)Nc3ccccc3C(F)(F)F)s2)CC1	none (no result: Pf growth 48h, Pf growth 96h, FBPA Giardia inh)
O=C1/C(=C/c2cccs2)SC(=S)N1CC(=O)N1CCCCC1CCO (centres undefined)	HCMV inh -82.8 (no result: FBPA Giardia inh)
COc1ccc(N2C(=O)CC(Sc3n[nH]c(-c4ccccc4)n3)C2=O)cc1 (centres undefined)	Sm TGR block 0.316µM, Pf growth 96h inconclusive
N=C(N)c1ccc2cc(OC(=O)c3ccc(N=C(N)N)cc3)ccc2c1	Pf growth 48h 12µM, Pf growth 96h 1.07µM (no result: Sm TGR block, FBPA Giardia inh)
COc1ccc(CNS(=O)(=O)c2c(C(=O)N3CCCCCC3)c(C)n(C)c2C)cc1	Pf growth 96h 3.3µM
Cc1cc(OCC(=O)Nc2ccccc2N2CCCCC2)ccc1C(C)C	Pf growth 48h inconclusive, Pf growth 96h 10µM (no result: FBPA Giardia inh)
CO[C@H]1COC(=O)C/C=C\[C@H](C)[C@@H](NS(=O)(=O)c2ccc(C)cc2)COC(=O)CCC[C@@H]1C	none (no result: Sm TGR block, Pf growth 48h, Pf growth 96h, HCMV inh)
COc1ccc(NC(=O)C2c3ccccc3OCC(=O)N2Cc2cccnc2)cc1 (centres undefined)	none (no result: Sm TGR block, Pf growth 48h, Pf growth 96h, FBPA Giardia inh)
Oc1ccc(Br)cc1/C=N/NC(=S)NCCc1ccccc1	Pf growth 48h 4.7µM, Pf growth 96h 2.3µM
COc1ccc(C2Nc3ccccc3C(=O)N2c2ccc(C)cc2)cc1Cn1cc([N+](=O)[O-])cn1 (centres undefined)	Pf growth 48h inconclusive
CC(=O)O[C@H]1C(=O)[C@]2(C)[C@H]([C@H](OC(=O)c3ccccc3)[C@]3(O)C[C@H](OC(=O)[C@H](O)[C@@H](NC(=O)c4ccccc4)c4ccccc4)C(C)=C1C3(C)C)[C@]1(OC(C)=O)CO[C@@H]1C[C@@H]2O	none (no result: Sm TGR block, Pf growth 48h, Pf growth 96h, FBPA Giardia inh)
COc1ccc(-c2nc(CS(=O)CC(=O)NCc3ccc4c(c3)OCO4)c(C)o2)cc1 (centres undefined)	Pf growth 96h 4.7µM (no result: Pf growth 48h)
COc1ccc(C(c2nnnn2Cc2ccccc2)N2CCC(n3c(=O)[nH]c4ccccc43)CC2)cc1 (centres undefined)	HCMV inh -65.3 (no result: Sm TGR block, Pf growth 48h, Pf growth 96h, FBPA Giardia inh)
O=C(NCc1ccc(F)cc1)[C@@H]1[C@@H](CO)[C@@H]2Cn3c(cccc3=O)[C@H]1N2CC1CCCC1	none (no result: Sm TGR block, Pf growth 48h, Pf growth 96h, FBPA Giardia inh)
C/C(=N\NC(=S)NCCc1ccccc1)c1ccc(C)cc1	none
O=C1c2[nH]nc(-c3ccccc3O)c2C(c2cccc(O)c2)N1Cc1ccco1 (centres undefined)	Pf growth 96h inconclusive
c1ccc(-c2ncc(CN3CCN(c4ccccn4)CC3)[nH]2)cc1	none
CC(=O)NC(C)c1cc(Cl)c2cccnc2c1O (centres undefined)	Pf growth 48h inconclusive, Pf growth 96h inconclusive, HCMV inh -96 (no result: FBPA Giardia inh)
CCC(=O)NC(C)c1cc(Cl)c2cccnc2c1O (centres undefined)	Pf growth 48h inconclusive, Pf growth 96h inconclusive, HCMV inh -97 (no result: FBPA Giardia inh)
Cc1cc(NC(=O)c2cc(-c3ccc(C)c(C)c3)nc3ccccc23)no1	Pf growth 48h 0.83µM, Pf growth 96h 0.74µM
CCn1c(/C=C/c2ccccc2)nc2ccccc2c1=O	HCMV inh -61
Cc1ccc(NC(=O)Cc2ccc3c(c2)OCCO3)cc1S(=O)(=O)N1CCCCC1	Pf growth 96h 5.22µM
COc1ccc(CCC(=O)NNC(=O)Cn2nc(C)cc2C)cc1	none (no result: HCMV inh, FBPA Giardia inh)
Cc1ccc(NC(=O)N2CCc3c(sc4c3CCCC4)C2c2ccccc2)cc1F (centres undefined)	none (no result: Pf growth 48h, Pf growth 96h, FBPA Giardia inh)
CN1CCN(CC2(O)CCN(S(=O)(=O)c3ccc(Cl)cc3)CC2)CC1	Pf growth 48h inconclusive, HCMV inh -68.7
O=C1CC(C(=O)N2CCN(Cc3ccccc3)CC2)CN1Cc1ccccc1 (centres undefined)	Pf growth 48h inconclusive (no result: FBPA Giardia inh)
C=C(C)Cn1c(=O)n(CC2CS2)c2ccccc21 (centres undefined)	Pf growth 96h inconclusive, HCMV inh inconclusive
CC(=O)NC1=C(Nc2ccc(N(C)C)cc2)C(=O)c2ccccc2C1=O	Sm TGR block inconclusive, Pf growth 48h inconclusive, Pf growth 96h inconclusive, HCMV inh -88
CCC1CCCCN1C(=O)CSc1nc2ncccc2[nH]1 (centres undefined)	none (no result: FBPA Giardia inh)
COc1ccc(-c2nsc(NC(=O)COc3ccc(C)c(C)c3)n2)cc1	none (no result: Pf growth 48h, Pf growth 96h, FBPA Giardia inh)
CC(=O)Nc1ccc(NC(=O)C(C)OC(=O)c2c(C)nn(-c3ccccc3)c2Cl)cc1 (centres undefined)	Pf growth 48h inconclusive, Pf growth 96h inconclusive (no result: FBPA Giardia inh)
Cc1ccc(NC(=O)C2OCCc3ccccc32)cc1 (centres undefined)	none
CCc1ccc(OCC2NCCc3cc(OC)c(OC)cc32)cc1 (centres undefined)	HCMV inh -90
O=C(c1cn(Cc2ccccc2)nc1-c1ccccc1)N1CCN(c2ccccn2)CC1	Pf growth 48h 15µM, Pf growth 96h inconclusive (no result: FBPA Giardia inh)
O=C(COc1ccc(Br)cc1)Nc1ccccc1N1CCCC1	Pf growth 96h inconclusive
O=C(NC1CCCCC1)C1CCC(=O)N(Cc2cccc(C(F)(F)F)c2)C1 (centres undefined)	Pf growth 48h inconclusive, HCMV inh -61
Cc1cccc(C)c1NC(=O)CN(c1ccccn1)S(=O)(=O)c1ccc(F)cc1	none
COc1ccccc1CN(C)C(=O)CN1C(=O)c2ccccc2C1=O	Pf growth 96h inconclusive
COc1ccc(-c2csc3ncnc(N4CCN(S(=O)(=O)c5ccc(C)cc5)CC4)c23)cc1	Pf growth 48h 12µM, Pf growth 96h inconclusive (no result: FBPA Giardia inh)
O=C(N/N=C/c1cc(Br)ccc1O)c1ccccc1Cl	Pf growth 48h inconclusive, Pf growth 96h 9.3µM, HCMV inh -65, FBPA Giardia inh inconclusive
CC(=O)O[C@H]1C(=O)[C@@]2(C)C([C@H](OC(=O)c3ccccc3)[C@]3(O)C[C@H](OC(=O)[C@H](O)[C@@H](NC(=O)Cc4ccccc4)c4ccccc4)C(C)=C1C3(C)C)[C@]1(OC(C)=O)CO[C@@H]1C[C@@H]2O (some centres undefined)	Pf growth 48h 3.7µM, Pf growth 96h 0.738µM
Cc1nn(C)cc1S(=O)(=O)N1CCCCC1C (centres undefined)	none (no result: FBPA Giardia inh)
Cc1ccc(Cn2ccc(NC(=O)CCSc3nc(-c4ccco4)cc(C(F)(F)F)n3)n2)cc1	Pf growth 48h 10µM (no result: Pf growth 96h)
CC(=O)c1c(C)n(CCO)c2ccc(O)cc12	none (no result: Pf growth 96h)
Cc1ccc(-c2nc3ncccn3c2Nc2ccccc2C)o1	Sm TGR block 39.8µM, Pf growth 48h inconclusive, Pf growth 96h inconclusive
Cc1ccc(N(CC(=O)N2CCOCC2)S(C)(=O)=O)cc1Cl	Pf growth 96h inconclusive
